For test [1], the target named is Agonist Androgen Response Element (ARE), AR (gene 367) (UniProt P10275). Briefly: OT_AR_ARELUC_AG_1440: Odyssey Thera (OT) 24-hour CHO-K1 Luciferase Assay for Agonist Androgen Response Element (ARE) (AID 2283379). Put shortly: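 Gain-of-signal reporter endpoint: cells (CHO-K1, hamster) are treated 24 h, luciferin/ATP reagent added, and luminescence compared with DMSO baseline.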

The target in test [2] is Estrogen receptor beta (Homo sapiens) (UniProt Q92731). Put plainly: OT_ER_ERbERb_1440: Odyssey Thera (OT) 24-hour HEK293T Protein-Complementation Assay for Estrogen Receptor-beta/-beta Homodimer (AID 2283380).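 Note: scored as signal increase over DMSO baseline for both agonists and antagonists.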 Put shortly:
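HEK293T cells stably expressing ER beta LBD (aa 310-547) homodimer fragment-complementation reporter, dosed 24 h. Cells formaldehyde-fixed, Draq5-stained; gain in nuclear (agonist) or nuclear plus cytoplasmic (antagonist) fluorescence versus DMSO read by laser scanning cytometry.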

Test [3] addresses Estrogen receptor (Homo sapiens) (UniProt P03372). Put plainly: OT_ERa_GFPERaERE_0480: Odyssey Thera (OT) 8-hour HeLa Transcription Induction Assay for Estrogen Receptor (AID 2283381; active = hit-call score of the fitted dose curve at least 0.9, where 1 is the maximum; inactive = score below 0.9). Put shortly:
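Fluorescence microscopy with high-content image analysis measures ERE-driven GFP induction in HeLa cells at 8 h post-dose. Increases fitted against DMSO baseline.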

Test [4] has the same target. Briefly: OT_ERa_GFPERaERE_0120: Odyssey Thera (OT) 2-hour HeLa Transcription Induction Assay for Estrogen Receptor (AID 2283382). Put shortly: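 Fluorescence-microscopy images of the GFP-ERα/ERE reporter, scored by high-content image algorithms, give the readout. HeLa exposure lasted 2 h, and only signal increase over DMSO was fitted.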
Test [5] deals with Retinoic acid receptor RXR-alpha (Homo sapiens) (UniProt P19793). Briefly: OT_NURR1_NURR1RXRa_0480: Odyssey Thera (OT) 8-hour HEK293T Protein Complementation Assay for Nurr1/retinoid X receptor (RXR) (AID 2283385). Put shortly:
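Interaction of Nurr1 with RXRα read as reconstituted reporter fluorescence in a HEK293T fragment-complementation system, 8 h post-treatment; increase over DMSO baseline analysed.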

The target is the same in test [6]. Put plainly: OT_NURR1_NURR1RXRa_1440: Odyssey Thera (OT) 24-hour HEK293T Protein Complementation Assay for Nurr1/retinoid X receptor (RXR) (AID 2283386). Put shortly: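 Gain in fluorescence, fitted relative to DMSO, reflects Nurr1–RXRα association in HEK293T cells after 24 h dosing. Bait and prey are each linked to a reporter-protein fragment that reassembles on interaction.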

Test [7] deals with Peroxisome proliferator-activated receptor gamma (Homo sapiens) (UniProt P37231). Put plainly: OT_PPARg_PPARgSRC1_0480: Odyssey Thera (OT) 8-hour Protein-Complementation Assay for Peroxisome Proliferator-activated Receptor Gamma / SRC-1 Co-activator (AID 2283387).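 Note: nuclear to cytoplasmic split Venus YFP fluorescence ratio reporting PPARg SRC-1 interaction.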 Put shortly: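 Protein-fragment complementation of split Venus YFP reports PPARg/SRC-1 interaction in HEK293T (transfected 48 h before treatment), exposed 8 h. Readout: N/C fluorescence ratio at 488 nm from imaging, Draq5 for segmentation, positive fit relative to DMSO.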
Chain of Peroxisome proliferator-activated receptor gamma (Homo sapiens) (P37231 whole entry, looked up, the tested form may be a part): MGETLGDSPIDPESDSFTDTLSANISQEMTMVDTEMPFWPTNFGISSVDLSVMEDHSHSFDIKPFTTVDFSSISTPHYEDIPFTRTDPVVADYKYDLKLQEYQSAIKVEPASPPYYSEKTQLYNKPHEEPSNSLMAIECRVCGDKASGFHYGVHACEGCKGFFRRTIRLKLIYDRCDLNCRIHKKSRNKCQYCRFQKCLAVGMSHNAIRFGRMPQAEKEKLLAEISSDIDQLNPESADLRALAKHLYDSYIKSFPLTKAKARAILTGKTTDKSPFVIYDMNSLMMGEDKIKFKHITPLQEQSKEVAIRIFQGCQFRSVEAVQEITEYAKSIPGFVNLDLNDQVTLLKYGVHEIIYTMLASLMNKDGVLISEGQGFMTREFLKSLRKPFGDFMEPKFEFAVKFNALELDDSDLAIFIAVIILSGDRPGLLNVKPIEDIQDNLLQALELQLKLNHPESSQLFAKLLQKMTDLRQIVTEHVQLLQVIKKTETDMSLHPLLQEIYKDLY

For test [8] the target is unchanged. Put plainly: OT_PPARg_PPARgSRC1_1440: Odyssey Thera (OT) 24-hour Protein-Complementation Assay for Peroxisome Proliferator-activated Receptor Gamma/ SRC-1 Co-activator (AID 2283388).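 Note: nuclear to cytoplasmic ratio of reconstituted Venus YFP fluorescence in fixed imaged cells.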 Put shortly:
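Transient HEK293T, YFP fragments 1-158/159-239 (mutant IFP1/IFP2) fused to PPARg/SRC-1; 24 h dosing; fix 4% formaldehyde, Draq5; Opera imaging 488/635 nm; N/C ratio, gain vs DMSO.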

Test [9] deals with human Norepinephrine Transporter (NET), SLC6A2 (gene 6530) (UniProt P23975). Briefly: NVS_TR_hNET: NovaScreen (NVS) Transporter Assay for human Norepinephrine Transporter (NET) (AID 2283377).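 For AC50: displacement of radioligand from human NET seen as loss of scintillation signal.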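 Note: cell-free membrane protein extracted from CHO cells expressing human NET.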 Put shortly:
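CHO cell extracts expressing the transporter; tritiated or iodinated tracer displaced competitively; filtration plus scintillation readout at 1 h. Single-point duplicates at 25 uM, concentration series for follow-up; activity = signal drop relative to DMSO.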

Test [10] addresses mouse Estrogen Receptor alpha (Era), Esr1 (gene 13982) (UniProt P19785). Briefly: NVS_NR_mERa: NovaScreen (NVS) Nuclear Receptor Binding Assay for mouse Estrogen Receptor alpha (Era) (AID 2283378).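 Note: hit means loss of bound radioligand signal relative to DMSO.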 Put shortly: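 Test chemicals competed against a specific radioligand for binding to cell-free mouse Era. Duplicate wells at 25 uM were read 18 hours later by filter-based radiodetection, with loss of signal against DMSO scored as activity.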

Test [11] addresses Bile acid receptor (Homo sapiens) (UniProt Q96RI1). Put plainly: OT_FXR_FXRSRC1_0480: Odyssey Thera (OT) 8-hour HEK293T Protein-Complementation Assay for Farnesoid X receptor/SRC-1 Co-activator (AID 2283383). Put shortly:
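Binding of FXR to coactivator SRC-1 was read as fluorescence from a reconstituted split reporter in HEK293T cells, 8 h after chemical addition. Only increases in signal versus DMSO were fit.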

The target is the same in test [12]. Briefly: OT_FXR_FXRSRC1_1440: Odyssey Thera (OT) 24-hour HEK293T Protein-Complementation Assay for Farnesoid X receptor/SRC-1 Co-activator (AID 2283384). The method, boiled down: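 Protein-fragment complementation: FXR and SRC-1 fused to reporter fragments that reassemble on interaction, read by fluorescence intensity. Human HEK293T cells measured 24 h post-dose; positive-direction fit versus DMSO.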

Test [13] has as its target rat Serotonin Transporter (SERT), Slc6a4 (gene 25553) (UniProt P31652). Briefly: NVS_TR_rSERT: NovaScreen (NVS) Transporter Assay for rat Serotonin Transporter (SERT) (AID 2283375). Put shortly:
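Steps: rat forebrain membranes dosed with chemical (25 uM duplicate primary; concentration series for actives); 1 h incubation; labelled ligand bound, filtered, counted by scintillation. Activity scored as signal loss vs DMSO.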

The nature of test [14]: CEETOX_H295R_11DCORT: CeeTox H295R High-throughput Steroidogenesis Assay for 11-Deoxycortisol (11DCORT) (AID 2283432; active = hit-call score of the fitted dose curve at least 0.9, where 1 is the maximum; inactive = score below 0.9;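 for AC50: 11-deoxycortisol secreted into the medium measured by LC-MS/MS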). As to conditions: actives raise or lower the signal. Put shortly: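 Human adrenal H295R cells were prestimulated with 10 uM forskolin for 48 h, then exposed to test chemical (0.1% DMSO final) for 48 h. Medium 11-deoxycortisol was quantified by MTBE extraction and HPLC-MS/MS; bidirectional fitting relative to DMSO.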

Test [15] can be described thus: CEETOX_H295R_OHPREG: CeeTox H295R High-throughput Steroidogenesis Assay for OH-Pregnenolone (OHPREG) (AID 2283434; active = hit-call score of the fitted dose curve at least 0.9, where 1 is the maximum; inactive = score below 0.9). As to conditions: actives raise or lower the signal. The method, boiled down:
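H295R, 10 uM forskolin pre-stim 48 h; test chemical 48 h, 0.1% DMSO final. MTBE extraction, reverse-phase C18 HPLC-ESI+ MS/MS of medium. Gain/loss vs DMSO; viability by MTT in same wells.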

A short description of test [16]: CEETOX_H295R_CORTIC: CeeTox H295R High-throughput Steroidogenesis Assay for Corticosterone (CORTIC) (AID 2283437; active = hit-call score of the fitted dose curve at least 0.9, where 1 is the maximum; inactive = score below 0.9;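 note: corticosterone secreted into medium quantified by mass spectrometry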). As to conditions: actives raise or lower the signal. Put shortly:
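48 h forskolin (10 uM) prestim, then 48 h chemical exposure, final DMSO 0.1%. Readout: corticosterone in medium by LC-MS/MS after MTBE extraction. Gain/loss fit vs DMSO; MTT viability in same wells.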

A short description of test [17]: CEETOX_H295R_CORTISOL: CeeTox H295R High-throughput Steroidogenesis Assay for Cortisol (AID 2283438; active = hit-call score of the fitted dose curve at least 0.9, where 1 is the maximum; inactive = score below 0.9;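 note: cortisol secreted into medium quantified by LC-MS/MS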). Particulars: actives raise or lower the signal. The method, boiled down: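 Cortisol measured by HPLC-MS/MS after MTBE extraction of medium from H295R cells exposed 48 h to chemical (0.1% DMSO), following 48 h prestimulation with 10 uM forskolin. Viability assessed by MTT in the same wells.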

A short description of test [18]: CEETOX_H295R_DOC: CeeTox H295R High-throughput Steroidogenesis Assay for DOC (AID 2283439; active = hit-call score of the fitted dose curve at least 0.9, where 1 is the maximum; inactive = score below 0.9). As to conditions: actives raise or lower the signal. The method, boiled down: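 11-Deoxycorticosterone quantified in medium by MTBE extraction and HPLC-MS/MS after 48 h chemical exposure (0.1% DMSO) of forskolin-primed (10 uM, 48 h) H295R cells. Same-well MTT viability; data fitted bidirectionally against DMSO.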

The nature of test [19]: CEETOX_H295R_ESTRADIOL: CeeTox H295R High-throughput Steroidogenesis Assay for Estradiol (AID 2283440; active = hit-call score of the fitted dose curve at least 0.9, where 1 is the maximum; inactive = score below 0.9;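 note: estradiol secreted into medium quantified by LC-MS/MS after dansyl derivatisation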). Particulars: actives raise or lower the signal. Put shortly:
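Following OECD 456 with minor changes, H295R cells received 10 uM forskolin for 48 h and then test chemical for 48 h. Hormone output was read by HPLC-MS/MS, with cytotoxic concentrations diluted until MTT viability reached ≥70%.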

Inconclusive results are not listed. Where a structure was tested more than once in an assay, its records may differ in their call. Active and inactive are the calls of the source. Rule for the calls, unless noted: active = hit-call score of the fitted dose curve at least 0.9, where 1 is the maximum; inconclusive = response in the unintended direction; inactive = score below 0.9.

Chain of Bile acid receptor (Homo sapiens) (Q96RI1 whole entry, looked up): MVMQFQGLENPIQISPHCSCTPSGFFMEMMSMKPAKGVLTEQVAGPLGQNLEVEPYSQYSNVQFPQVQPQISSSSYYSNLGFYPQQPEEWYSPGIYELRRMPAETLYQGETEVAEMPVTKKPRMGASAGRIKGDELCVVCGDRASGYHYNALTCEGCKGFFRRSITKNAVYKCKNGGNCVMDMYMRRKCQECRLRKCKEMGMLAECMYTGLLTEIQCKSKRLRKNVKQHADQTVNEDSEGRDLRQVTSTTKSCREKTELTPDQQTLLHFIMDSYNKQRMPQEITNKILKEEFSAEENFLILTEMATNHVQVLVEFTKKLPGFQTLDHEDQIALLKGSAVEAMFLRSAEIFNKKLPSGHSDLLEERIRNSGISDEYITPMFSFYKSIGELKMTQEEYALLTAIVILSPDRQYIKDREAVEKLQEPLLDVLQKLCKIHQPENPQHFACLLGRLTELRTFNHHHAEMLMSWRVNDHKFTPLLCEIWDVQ
Chain of Estrogen receptor (Homo sapiens) (P03372 whole entry, looked up): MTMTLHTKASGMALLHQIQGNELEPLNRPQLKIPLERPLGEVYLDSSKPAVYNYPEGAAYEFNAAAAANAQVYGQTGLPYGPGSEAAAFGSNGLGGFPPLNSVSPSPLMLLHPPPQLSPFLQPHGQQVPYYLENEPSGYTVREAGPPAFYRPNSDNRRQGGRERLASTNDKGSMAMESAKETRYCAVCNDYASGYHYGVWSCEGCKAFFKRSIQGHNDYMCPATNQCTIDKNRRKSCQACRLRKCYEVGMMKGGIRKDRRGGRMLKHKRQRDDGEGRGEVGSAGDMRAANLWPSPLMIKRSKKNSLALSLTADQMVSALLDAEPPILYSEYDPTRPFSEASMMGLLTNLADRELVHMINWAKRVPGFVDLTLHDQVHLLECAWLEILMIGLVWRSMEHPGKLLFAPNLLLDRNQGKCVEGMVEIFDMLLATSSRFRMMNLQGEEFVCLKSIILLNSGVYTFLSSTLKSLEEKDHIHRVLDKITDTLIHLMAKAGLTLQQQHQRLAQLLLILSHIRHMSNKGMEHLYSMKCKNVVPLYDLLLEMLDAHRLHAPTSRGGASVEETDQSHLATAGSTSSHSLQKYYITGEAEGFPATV
Chain of Estrogen receptor beta (Homo sapiens) (Q92731 whole entry, looked up, the tested form may be a part): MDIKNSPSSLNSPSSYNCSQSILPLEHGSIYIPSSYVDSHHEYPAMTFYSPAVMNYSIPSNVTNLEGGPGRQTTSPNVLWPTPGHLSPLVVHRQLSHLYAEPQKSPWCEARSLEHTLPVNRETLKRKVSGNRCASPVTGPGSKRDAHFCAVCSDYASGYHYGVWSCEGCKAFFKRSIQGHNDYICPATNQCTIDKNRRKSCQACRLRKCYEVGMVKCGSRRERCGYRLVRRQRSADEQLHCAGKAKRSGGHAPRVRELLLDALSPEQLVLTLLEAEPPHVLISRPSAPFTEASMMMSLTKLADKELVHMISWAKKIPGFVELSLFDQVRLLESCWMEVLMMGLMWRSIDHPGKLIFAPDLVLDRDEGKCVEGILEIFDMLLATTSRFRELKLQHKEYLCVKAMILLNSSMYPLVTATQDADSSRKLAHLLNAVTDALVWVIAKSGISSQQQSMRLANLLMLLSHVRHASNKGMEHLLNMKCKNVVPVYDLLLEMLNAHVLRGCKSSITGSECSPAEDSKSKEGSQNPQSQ
Chain of mouse Estrogen Receptor alpha (Era), Esr1 (gene 13982) (P19785 whole entry, looked up): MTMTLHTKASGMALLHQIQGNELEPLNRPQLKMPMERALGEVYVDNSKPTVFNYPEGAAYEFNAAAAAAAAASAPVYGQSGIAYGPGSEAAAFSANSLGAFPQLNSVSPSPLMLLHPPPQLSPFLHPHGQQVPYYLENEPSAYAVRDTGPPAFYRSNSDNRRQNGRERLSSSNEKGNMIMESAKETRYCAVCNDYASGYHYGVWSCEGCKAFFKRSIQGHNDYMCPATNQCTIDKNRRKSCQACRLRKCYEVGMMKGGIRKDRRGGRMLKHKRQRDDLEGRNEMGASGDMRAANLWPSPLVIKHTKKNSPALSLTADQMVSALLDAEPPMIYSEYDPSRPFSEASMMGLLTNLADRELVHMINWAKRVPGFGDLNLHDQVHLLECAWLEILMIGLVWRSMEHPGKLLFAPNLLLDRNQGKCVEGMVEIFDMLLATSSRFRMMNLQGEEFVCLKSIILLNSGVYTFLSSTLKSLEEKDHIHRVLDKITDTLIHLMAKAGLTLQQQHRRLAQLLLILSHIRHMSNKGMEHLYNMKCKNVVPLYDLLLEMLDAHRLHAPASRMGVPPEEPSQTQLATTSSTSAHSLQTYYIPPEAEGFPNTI
Chain of Retinoic acid receptor RXR-alpha (Homo sapiens) (P19793 whole entry, looked up, the tested form may be a part): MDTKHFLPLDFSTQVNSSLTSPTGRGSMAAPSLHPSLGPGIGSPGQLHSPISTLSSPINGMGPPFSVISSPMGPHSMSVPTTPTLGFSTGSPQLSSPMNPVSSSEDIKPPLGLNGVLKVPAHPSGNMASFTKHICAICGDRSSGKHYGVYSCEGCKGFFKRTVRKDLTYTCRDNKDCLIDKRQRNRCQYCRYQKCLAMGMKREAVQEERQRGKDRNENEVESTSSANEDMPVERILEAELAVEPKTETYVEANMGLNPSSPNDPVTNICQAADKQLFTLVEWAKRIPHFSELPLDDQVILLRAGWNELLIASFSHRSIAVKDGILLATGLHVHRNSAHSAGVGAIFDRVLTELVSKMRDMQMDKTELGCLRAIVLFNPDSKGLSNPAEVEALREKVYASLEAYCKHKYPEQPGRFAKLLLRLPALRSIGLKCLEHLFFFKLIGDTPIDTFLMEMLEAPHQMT
Chain of human Norepinephrine Transporter (NET), SLC6A2 (gene 6530) (P23975 whole entry, looked up): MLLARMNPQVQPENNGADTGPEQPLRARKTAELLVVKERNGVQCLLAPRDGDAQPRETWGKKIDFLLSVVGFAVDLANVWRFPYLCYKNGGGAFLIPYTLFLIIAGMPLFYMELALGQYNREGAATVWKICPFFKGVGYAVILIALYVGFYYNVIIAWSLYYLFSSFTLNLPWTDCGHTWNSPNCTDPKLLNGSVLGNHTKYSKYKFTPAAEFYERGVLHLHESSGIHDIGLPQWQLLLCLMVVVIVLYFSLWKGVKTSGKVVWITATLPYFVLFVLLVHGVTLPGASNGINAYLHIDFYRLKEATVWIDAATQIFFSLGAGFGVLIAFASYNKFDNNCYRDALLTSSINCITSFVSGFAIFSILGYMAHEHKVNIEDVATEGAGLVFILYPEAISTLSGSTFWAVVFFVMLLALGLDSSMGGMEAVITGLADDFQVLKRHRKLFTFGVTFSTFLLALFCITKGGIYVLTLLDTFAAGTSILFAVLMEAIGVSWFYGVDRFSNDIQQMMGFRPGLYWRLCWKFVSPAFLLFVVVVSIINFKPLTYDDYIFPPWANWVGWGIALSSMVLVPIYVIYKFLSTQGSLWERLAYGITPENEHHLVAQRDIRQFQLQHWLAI
Chain of Agonist Androgen Response Element (ARE), AR (gene 367) (P10275 whole entry, looked up): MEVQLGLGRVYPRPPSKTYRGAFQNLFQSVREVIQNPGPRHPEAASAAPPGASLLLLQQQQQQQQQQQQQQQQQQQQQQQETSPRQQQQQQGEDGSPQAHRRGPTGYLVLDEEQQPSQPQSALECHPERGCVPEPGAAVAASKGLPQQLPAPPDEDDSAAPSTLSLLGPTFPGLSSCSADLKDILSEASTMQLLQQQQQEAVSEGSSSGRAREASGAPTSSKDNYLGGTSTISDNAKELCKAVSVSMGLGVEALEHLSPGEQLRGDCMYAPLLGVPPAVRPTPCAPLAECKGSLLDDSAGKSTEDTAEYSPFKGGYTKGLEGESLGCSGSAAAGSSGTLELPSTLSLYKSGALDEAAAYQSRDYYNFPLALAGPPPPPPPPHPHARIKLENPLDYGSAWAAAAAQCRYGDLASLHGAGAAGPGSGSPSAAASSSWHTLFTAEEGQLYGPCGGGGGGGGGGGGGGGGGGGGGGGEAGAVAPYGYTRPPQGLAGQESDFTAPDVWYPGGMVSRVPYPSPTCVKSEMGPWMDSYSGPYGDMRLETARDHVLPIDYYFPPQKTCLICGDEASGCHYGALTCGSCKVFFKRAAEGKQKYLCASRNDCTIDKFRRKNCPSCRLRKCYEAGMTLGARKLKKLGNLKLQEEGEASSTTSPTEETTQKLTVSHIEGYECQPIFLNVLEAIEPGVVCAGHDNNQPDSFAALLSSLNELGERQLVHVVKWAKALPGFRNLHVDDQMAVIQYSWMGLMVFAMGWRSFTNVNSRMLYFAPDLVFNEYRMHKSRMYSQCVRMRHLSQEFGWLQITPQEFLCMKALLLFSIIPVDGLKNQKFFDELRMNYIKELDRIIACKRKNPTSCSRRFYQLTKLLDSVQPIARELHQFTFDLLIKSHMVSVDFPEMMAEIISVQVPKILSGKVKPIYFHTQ

As usually defined, the AC50 is the concentration at which the activity in the assay is half-maximal. With `Cc1occc1C(=O)Nc1ccc(C(=O)N2CCC(F)(F)/C(=C\C(=O)N3CCC(N4CCCCC4)CC3)c3ccccc32)cc1`, the result in [1], in test [2], in [3], in [4], in [7] and in test [8] was inactive. The AC50 in test [5] was 28.6 µM (active); in [6] it was 28.3 µM (active).

For `Cc1cc(F)ccc1-c1cc(N2CC[C@@H](O)[C@H]2CO)ncc1N(C)C(=O)C(C)(C)c1cc(C(F)(F)F)cc(C(F)(F)F)c1`, the AC50 in [9] is 5.97 µM (active); in test [6], 9.74 µM (active). Moreover, the molecule was classed as inactive in test [1], in [2], in test [3], in [4], in test [7] and in test [8].

As for `CCCCCCCCCCCO`, the molecule was classed as inactive in test [10], in [2], in test [3], in test [4], in test [11] and in test [12]. Further, the call in [5], in test [6], in test [7] and in test [8] was inactive.

Regarding `COc1ccc2cc(S(=O)(=O)N[C@H](CC(=O)N[C@H](Cc3ccc(CN4[C@H](C)CCC[C@@H]4C)cc3)C(=O)N(C)C(C)C)c3ccc4c(c3)OCO4)ccc2c1`, the molecule was called inactive in [10], in [7] and in test [8]. The AC50 in test [3] is 15.8 µM (active); in test [4], 28.6 µM (active); in [11], 11.1 µM (active); in [5], 11.1 µM (active).

`COc1cc(C(=O)NC2CCN(C)CC2)ccc1Nc1ncc2c(n1)N(C1CCCC1)CC(F)(F)C(=O)N2C`: the result in test [13], in test [3], in test [4], in test [7] and in test [8] was inactive. Also, the AC50 is 23.2 µM (active) in test [9]; 1.49 µM (active) in test [10]; 1.94 µM (active) in test [2]; 11 µM (active) in test [11]; 11 µM (active) in [12]; 10.9 µM (active) in test [5]. In [6], the AC50 is 11 µM (active).

On to `CN(C)c1ccc(C(=C2C=CC(=[N+](C)C)C=C2)c2ccc(N(C)C)cc2)cc1`, for which the values for the AC50 in test [13] and in [9] were 7.04 µM (active) and 4.79 µM (active), respectively. The molecule was called inactive in [1], in [2], in test [3], in test [4], in [7] and in test [8].

Take `CCCOC(=O)c1cc(O)c(O)c(O)c1`: the molecule was called inactive in [10], in [3], in test [4], in test [11], in test [12] and in test [5]. Besides, the molecule was classed as inactive in test [6], in test [7] and in [8]. Besides, the AC50 in test [2] is 12.7 µM (active).

Regarding `Clc1ccccc1C(c1ccccc1)(c1ccccc1)n1ccnc1`, the result in test [9], in [10], in test [2], in test [4], in [5] and in test [7] was inactive. In test [8], the molecule was classed as inactive. Besides, the AC50 was 79 µM (active) in test [3]; 142 nM (active) in [14]; 8.09 nM (active) in test [15]; 1.95 nM (active) in test [16]; 50.2 nM (active) in [17]; 40.1 nM (active) in test [18]. In [19], the AC50 is 244 nM (active).

Turning to `CCCCCCCCOC(=O)c1cc(O)c(O)c(O)c1`, the AC50 was 5.24 µM (active) in test [9]; 11.3 µM (active) in [10]; 11.6 µM (active) in test [2]; 50 µM (active) in test [3]; 3.33 µM (active) in [4]; 63.6 µM (active) in test [11]. The figures for the AC50 in test [6] and in test [18] were 68.5 µM (active) and 5000 nM (active), respectively. Moreover, the molecule was classed as inactive in [5], in [6], in [7], in test [8], in test [14] and in test [15]. Moreover, the result in test [17] and in test [19] was inactive.

(Values after PubChem BioAssay (EPA / NIEHS).)
